From PubChem BioAssay AID1259417 (TB Discovery Research, Infectious Disease Research Institute, 2018)
The campaign covered roughly 1,100 compounds. About 760 (69%) were called active. The rule behind the calls is not given here. The set was probably picked from earlier hits. Some of the results follow.

Assay: M. tuberculosis growth inhibition, HTS (AID 1259417);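 note: bacteria grown with compound for 5 days at 37 °C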
Settings: stronger effect = higher value, concentration not given here
[1] = M. tuberculosis DsRed fluorescence growth inhibition
[2] = M. tuberculosis growth inhibition

Compound	inhibition [1]	inhibition [2]
COC(=O)C(C)Sc1nnc(-c2ccc(Br)cc2)o1 (stereo not given)	71.1% (active)	95.8%
[O-][n+]1onc2c3cc(-c4ccccc4)nnc3ccc21	80.6% (active)	96.7%
CCCCn1c(=O)c(C(=O)Nc2nnc(C(C)C)s2)c(O)c2ccccc21	76.9% (active)	72.9%
N#Cc1ccc(-c2ccc(OCC(=O)Nc3cccnc3)cc2)cc1	43% (active)	88.1%
COc1ccccc1-c1coc2cc(OCC(=O)OCc3ccccc3)ccc2c1=O	36.9% (active)	64.7%
CCN(CC)c1ccc(/C=C(/C#N)c2nc3ccccc3[nH]2)c(OC(C)C)c1	22.6% (active)	47%
O=C1CC(c2ccc(Cl)cc2)CC2=C1C(c1ccc(C(F)(F)F)cc1)Nc1ccccc1N2 (stereo not given)	-1.45% (inactive)	-10.1%
CCOC(=O)CSc1nc(N)c(C#N)c(CC(C)C)c1C#N	-5.9% (inactive)	-4.83%
CC(Nc1nc(N2CCN(C(=O)c3ccc(Cl)cc3)CC2)nc2ccccc12)c1ccccc1 (stereo not given)	0.606% (inactive)	-19.8%
COc1ccc(NC(=O)CC23CC4CC(CC(C4)C2)C3)cc1[N+](=O)[O-]	71% (active)	49.1%
O=C(NCCc1c[nH]c2ccccc12)c1cc2ccccc2oc1=O	99.2% (active)	96%
CN(Cc1nc2ccccc2c(=O)[nH]1)Cc1nc2ccsc2c(=O)[nH]1	97.2% (active)	96.7%
CCOc1ccc2c3c(c(=O)oc2c1OCC)CCCC3	31.8% (active)	41.4%
CC(=O)Oc1c(C(=O)c2ccccc2)sc2ccccc12	79.9% (active)	52.4%
CCOC(=O)C(Cc1ccccc1)C(=O)Nc1cccc2ccccc12 (stereo not given)	-0.257% (inactive)	-5.18%
Clc1cccc(Nc2nc(NCc3ccco3)c3ccccc3n2)c1	41.8% (active)	5.69%
COC(=O)c1ccc(N2C(=O)CC(N(CCc3ccccc3)C(=S)Nc3ccccc3)C2=O)cc1 (stereo not given)	2.64% (inactive)	-9.4%
CCOC(=O)c1c(NC(=S)NC2CCN(Cc3ccccc3)CC2)sc(C)c1-c1ccccc1	21.1% (inactive)	-12.2%
CC1CCc2c(sc3ncn(C(C)C(=O)OCc4ccccc4)c(=O)c23)C1 (stereo not given)	6.46% (inactive)	8.18%
N#Cc1ccc(C(=O)Nc2nnc(-c3ccc4c(c3)CCCC4)o2)cc1	83.6% (active)	91.1%
COc1ccc(C(=O)CCN2CCCC(C)C2)cc1 (stereo not given)	13.2% (inactive)	13.2%
Cn1c(Sc2cnn(-c3ccccc3)c(=O)c2Br)nnc1-c1ccccc1	49.6% (active)	70.7%

Compound	inhibition [1]	inhibition [2]
O=C(Nc1nnc(-c2ccc3c(c2)CCCC3)o1)c1ccccc1Br	2.76% (inactive)	-9.29%
CCOC(=O)CSCC(=O)Nc1c(C(=O)C2CC2)oc2ccccc12	27.6% (active)	48.3%
CC(=O)Nc1nc2ccccc2n1Cc1ccccc1	81.5% (active)	85.5%
O=C(C[n+]1cc(-c2ccc(Cl)c(Cl)c2)n2c1CCC2)N1c2ccccc2Sc2ccccc21	37.7% (active)	43.1%
CC1=NN(C(=O)c2ccccc2)C(O)(c2ccncc2)C1 (stereo not given)	97.7% (active)	94.3%
COc1cc2c(cc1NC(=O)Nc1ccc(Cl)cc1)oc1ccccc12	0.315% (inactive)	-15.8%
CCn1cc(C(=O)O)c(=O)c2cc(F)c(N3CCN(C(=S)Nc4cc(C(F)(F)F)ccc4Cl)CC3)cc21	47.9% (active)	61.9%
Cc1ccc([N+](=O)[O-])cc1NC(=O)CN(C(=O)c1ccccc1Cl)C1CCCCC1	75.1% (active)	49.8%
O=C(NCCc1ccc(Cl)cc1)c1ccc(CNc2c(N3CCOCC3)c(=O)c2=O)cc1	96% (active)	88.6%
Cc1cccc(C(=O)Nc2nc3ccccc3[nH]2)c1	36.9% (active)	35.3%
O=c1oc(-c2ccccc2)cc(Cl)c1Cl	61.6% (active)	74%
CCOC(=O)COc1ccc(C(=O)Nc2ccc(F)cc2)cc1	20.5% (active)	42.4%
CCn1ccnc1CN(C)Cc1cn(-c2cccc(C)c2)nc1-c1cccc(F)c1	18.2% (inactive)	15.5%
COC(=O)c1ccc2nc(C)cc(Nc3ccc(OCc4ccccc4)cc3)c2c1	92.1% (active)	99.7%
Cc1ccc2c(c1)c1ncnc(N3CCc4ccccc4C3)c1n2C	99.1% (active)	100%
N#Cc1ccc(-c2ccc(OCC(N)=O)cc2)cc1	17.9% (active)	86.6%
Cc1ccc(OCCN2CCN(c3nc(NCc4ccccc4)c4ccccc4n3)CC2)cc1	-1.14% (inactive)	-0.136%
CCn1nnc(NC(=O)c2sc3ccccc3c2Cl)n1	41.4% (active)	47.8%
Oc1cccc2ccc(C=Cc3cccc(F)c3)nc12	98.8% (active)	99.7%
COc1nc(SC)nc2sc3c(c12)CCC3	98.3% (active)	99.3%
Cc1ccc2c(C)nc(Nc3nc(CSc4nc5ccccc5s4)cc(=O)[nH]3)nc2c1	-4.65% (inactive)	-12.8%
CCc1c(C)sc(NC(=O)c2ccc(Br)cc2)c1C(N)=O	4.19% (inactive)	7.97%

Compound	inhibition [1]	inhibition [2]
CSc1cccc(-c2nnc(NC(=O)c3ccc([N+](=O)[O-])s3)o2)c1	13% (active)	56.8%
O=[N+]([O-])c1ccc(/C=N/n2c(CO)nc3ccccc32)s1	96.6% (active)	97.7%
Cc1ccc(Cc2ccc(C(=O)Nc3ccc(C)c(C)c3)o2)cc1	99.7% (active)	99.7%
Cc1ccc(-c2ccc(OCC(=O)OCc3ccccc3)cc2)cc1	53.2% (active)	82.9%
CCC(=Cc1sc2ccc(OC)cc2[n+]1CCO)C=C1Sc2ccc(OC)cc2N1CCO	9.54% (inactive)	21%
CC(C)(C)C(=O)Nc1nnc(-c2ccc(Br)cc2)o1	90.8% (active)	84.1%
CC(=NNc1nc(=O)[nH]nc1C)c1ccccc1O	98.6% (active)	98.8%
O=C(CSc1nnc(-c2cccs2)o1)OC1CCCCC1	28.2% (active)	52.1%
CNC(=O)c1c(NC(=O)c2cccc(C)c2)sc2c1CCC2	9.53% (inactive)	-24.5%
Cc1cccc(OCCCn2cnc3cc(C)c(C)cc32)c1	88% (active)	97.5%
Cc1ccc(-c2nnc(NC(=O)c3ccccc3Cl)o2)c(C)c1	24.1% (active)	62.8%
CCOC(=O)c1ccc(NC(=O)C=Cc2ccc([N+](=O)[O-])s2)cc1	52.9% (active)	80.2%
O=C(Nc1nnc(C2=COCCO2)o1)c1ccc(F)cc1	17.6% (inactive)	29.2%
O=C(CCNc1cccc(Cl)c1)c1ccco1	97.7% (active)	96.8%
Cc1ccc(NC(=O)C(C)NS(=O)(=O)c2ccc(Cl)cc2)cc1Cl (stereo not given)	2.64% (inactive)	-8.36%
COc1ccc(C(=O)N2N=C(c3ccccc3)CC2(O)C(F)(F)F)cc1 (stereo not given)	1.52% (inactive)	-2.76%
O=C(C=Cc1cccc(C(F)(F)F)c1)Nc1cccc(Br)c1	9.1% (inactive)	9.88%
NC(=O)c1c(NC(=O)c2c(F)c(F)c(F)c(F)c2F)sc2c1CCCCCC2	43.3% (active)	78.9%
Cc1ccc2sc(NNC(=O)c3cc4ccccc4oc3=O)nc2c1C	3.35% (active)	33.4%
CCCCOc1ccc(C(=O)Nc2nnc(-c3ccncc3)o2)cc1	18.1% (active)	42.4%
Cc1ccccc1Nc1nc(NCc2ccco2)c2ccccc2n1	-6.74% (inactive)	-22.5%
Cc1cccc(-n2c(N)cc(=O)nc2SCC(=O)Nc2nc(-c3ccccc3)cs2)c1	-2.92% (inactive)	-16.5%

Compound	inhibition [1]	inhibition [2]
CCN(CC)c1ccc(NC(=O)c2ccc([N+](=O)[O-])o2)c(C)c1	98.8% (active)	99.7%
CCCCc1ccc(NC(=O)c2cc3cc(Br)cc(OC)c3oc2=O)cc1	4.42% (active)	82.8%
Cc1ccccc1C(=O)Nc1nnc(-c2ccco2)o1	47.6% (active)	71.5%
Cc1ccc(Nc2nnc(SCC(=O)Nc3cccnc3Cl)s2)cc1C	3.89% (inactive)	-3.4%
O=C(OCn1nnc2ccccc2c1=O)c1ccccc1	40.5% (active)	44.9%
COc1ccc(C(=O)C(CN2CCOCC2)c2ccccc2)cc1 (stereo not given)	42.8% (active)	77%
OC(COc1ccccc1Cl)CN1CCN(C(c2ccccc2)c2ccccc2)CC1 (stereo not given)	-4.97% (inactive)	-9.36%
Cc1cc2ncn(Cc3ccc(C(C)C)cc3)c2cc1C	90.4% (active)	98.3%
CCOC(=O)CSc1nc(N)c(C#N)c(-c2cccs2)c1C#N	-3.66% (inactive)	10.2%
Cc1ccc(-c2csc(Nc3ccc(S(N)(=O)=O)cc3)n2)cc1	33.4% (active)	44.5%
O=C(Nc1nnc(-c2cc(Cl)ccc2Cl)o1)c1ccc(Cl)cc1Cl	11.8% (inactive)	9.57%
O=C(Nc1nnc(-c2ccccc2)o1)c1nc2ccccc2s1	94.3% (active)	94.8%
CCCCC(=O)Nc1nnc(-c2ccc(Cl)s2)o1	0.12% (inactive)	19.7%
CCCCNC(=O)Nc1nnc(-c2ccc(Cl)cc2)o1	14.7% (inactive)	4.64%
CCCC(=O)Nc1cccc(-c2nc3ccccc3c(=O)o2)c1	29.1% (active)	52%
Cc1ccc(-c2nnc(NC(=O)c3ccccc3C)o2)c(C)c1	84.4% (active)	87.2%
O=C(Oc1ccccc1)c1ccc(S(=O)(=O)N2CCCCC2)cc1	12% (active)	46.3%
NC(=O)C1CCN(C2=NC(=O)C(=Cc3ccc(Cl)cc3Cl)S2)CC1	100% (active)	99.1%
CC(=O)Oc1cccc2ccc(C=Cc3ccc(F)cc3)nc12	86.6% (active)	89.9%
